Reference: PubChem BioAssay AID720597 (Broad Institute, 2013)
Measured potencies and affinities stand elsewhere. Active and inactive are the calls of the source.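 Rule for the calls: active = fitted half-maximal dose no more than twice the top valid tested dose, for compounds that lower signal; inconclusive = fit invalid, or curve flat with activity between -70 and -30; inactive = potency past limit, curve flat within ±30, or signal increasing.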

Target: NAD-dependent protein deacylase sirtuin-5, mitochondrial (Homo sapiens) (UniProt Q9NXA8)
Sequence (Q9NXA8 whole entry, looked up): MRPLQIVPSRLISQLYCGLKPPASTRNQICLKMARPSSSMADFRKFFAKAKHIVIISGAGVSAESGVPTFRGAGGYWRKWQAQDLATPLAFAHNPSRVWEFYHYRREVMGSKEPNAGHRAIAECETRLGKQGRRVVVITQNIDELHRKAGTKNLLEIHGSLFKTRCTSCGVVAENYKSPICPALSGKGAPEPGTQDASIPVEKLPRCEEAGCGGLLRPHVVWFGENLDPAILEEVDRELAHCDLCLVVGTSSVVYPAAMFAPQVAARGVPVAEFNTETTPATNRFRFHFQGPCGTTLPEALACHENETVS
Experiment: SIRT5 deacylase inhibitors, dose response, biochemical, fluorescence imaging, cherry-pick, set 6 (AID 720597);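 note: lower AMC signal can also come from blocking the trypsin step; 0% = median of neutral control wells and -100% = median of positive control wells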
Conditions: Purified SirT5, succinyl-peptide-AMC/trypsin fluorescence; series mostly up to 15 µM; activity change, negative = inhibition: at the top concentration

Activity change, negative = inhibition, inactive:
C[C@@H]1CN([C@H](C)CO)S(=O)(=O)c2ccc(C#Cc3ccc(F)cc3)cc2O[C@@H]1CN(C)S(=O)(=O)c1ccc(F)cc1 -5.8%
COc1ccc(S(=O)(=O)N(C)C[C@H]2Oc3ccc(NC(=O)NC4CCCCC4)cc3C(=O)N([C@@H](C)CO)C[C@@H]2C)cc1 -0.523%
C[C@H]1CN([C@@H](C)CO)C(=O)CCCn2cc(nn2)CO[C@H]1CN(C)Cc1ccccc1 9.33% [at 16 µM]
C[C@H](CO)N1C[C@H](C)[C@@H](CN(C)Cc2ccc(C(=O)O)cc2)Oc2ccc(NS(=O)(=O)c3ccc(Cl)cc3)cc2C1=O 5.79%
Cc1ccc(S(=O)(=O)N(C)C[C@@H]2OCCCC[C@H](C)Oc3ccc(NS(=O)(=O)c4ccc(F)cc4)cc3C(=O)N([C@H](C)CO)C[C@@H]2C)cc1 -20.2%
C[C@H]1CN([C@@H](C)CO)C(=O)c2cc(C#CCN(C)C)cnc2O[C@H]1CN(C)Cc1ccncc1 -5.33%
Cc1ccc(S(=O)(=O)N(C)C[C@H]2Oc3ncc(-c4ccncc4)cc3C(=O)N([C@@H](C)CO)C[C@@H]2C)cc1 -4.75%
C[C@@H]1CN([C@H](C)CO)S(=O)(=O)c2ccc(C#CC(C)(C)O)cc2O[C@@H]1CN(C)Cc1ccc(-c2ccccc2)cc1 27.4%
CCS(=O)(=O)N1CC2(CN(Cc3cccc(Cl)c3)[C@H](CO)c3c2c2ccc(OC)cc2n3C)C1 11.6%
COc1ccc(CN2C[C@@H](O)COC[C@H]3O[C@H](CC(=O)NCCN4CCCC4)CC[C@@H]32)cc1 -17.3%
C/C=C/c1cnc2c(c1)C(=O)N([C@@H](C)CO)C[C@@H](C)[C@@H](CN(C)C(=O)NC1CCCCC1)O2 35.9%
